Screening data: PubChem, National Center for Advancing Translational Sciences (NCATS)
In the library only some 0.38% were active in any assay of this set; here they are far more common.
TR SRC2 fluor cs: counter-screen for TRb-SRC2 inhibitors: fluorescence interference. AID 1479. 0.29% of 280,000 active. Potency, µM (doses to about 106 µM), for the others: at the top dose fluorescence change, negative = quenching. TRb/SRC2 Texas Red total fluorescence interference; active = well fitted curve in either direction with a large enough effect; inconclusive = small, poorly fitted or top-dose-only effect; note: potency is the fitted concentration of half-maximal effect; % is set by controls: 0 for no effect and ±100 for the full control effect
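Human TRb ligand-binding domain at 0.6 uM with 20 nM Texas Red SRC2 peptide in Tris buffer containing 1 uM T3 and 5% DMSO, incubated with compound 5 h at ambient temperature. Total fluorescence (555/632 nm) calculated as parallel + 2 × perpendicular.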
TSHR antag: antagonists of human thyroid stimulating hormone receptor; P16473; TSHR-expressing cells, TSH-stimulated cAMP HTRF, 2 h; hits give low values; 0.2% of 330,000 active; AID 504810; activity change, negative = inhibition, % at 11.5 µM;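 active = activity change below a set negative limit, meaning inhibition stronger than a set level, cut at about -70% in these data; inconclusive = activity change between two set negative limits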; note: % is set by controls: 0 for no effect and ±100 for the full control effect
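TSHR-expressing cells were treated with compounds, then stimulated with TSH at EC80 (4nM final) for 2 hours at 37 deg C. Cellular cAMP was measured by HTRF competition between lysate cAMP and cAMP-d2 for a cryptate-labelled anti-cAMP antibody.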
TRb-SRC2 inh: inhibitors of human thyroid hormone receptor beta-SRC2 interaction. P10828. AID 1469. 0.065% of 280,000 active. TRbeta-SRC2 peptide binding, fluorescence polarization; receptor liganded with 1 µM T3. Potency, µM (doses to about 106 µM), inactives show at the highest dose activity change, negative = inhibition, usual class: inhibitors;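 note: potency is the fitted concentration of half-maximal effect; plate controls were bound peptide for no effect and peptide without receptor for full effect; nearly all actives have a fitted effect of over 50% in size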
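Read-out is fluorescence polarization (555 nm excitation, 632 nm emission) of a Texas Red SRC2 coactivator peptide; loss of signal reflects blocked binding to human TRb ligand-binding domain in the presence of 1 uM T3.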
CBFb RUNX1 block: CBF-beta/RUNX1 interaction disruption; Potency, µM (top dose mostly 59.8 µM), without a hit: at the highest dose activity, negative = inhibition, actives largely listed as inhibitors; 230,000 tested, under 10 active; AID 1477; Q01196+Q13951; AlphaScreen CBFb-His/RUNX1-biotin binding, biochemical; note: % of control where 0% means no effect
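Interaction loss through any mechanism counts as activity. Pre-formed complex of His-CBF-beta and biotin-RUNX1 (30 nM apiece) is incubated with compound 15 min, then with 50 ng nickel and 50 ng streptavidin beads for 90 min before AlphaScreen detection.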
USP2a block: USP2a (human) protease inhibition; USP2 core, Ub-CHOP2 coupled fluorogenic reporter, 485/531; Potency, µM (doses to about 38.3 µM), without a hit: at the top dose activity change, negative = inhibition, usual class: inhibitors; 0.01% of 330,000 active;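 note: potency is the fitted concentration of half-maximal effect; plate controls were DMSO wells for no effect and full inhibition by NEM control for full effect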
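Cell-free coupled assay: 10nM USP2 core preincubated 30min RT with compound in Tris-HCl pH 8.0/CaCl2/CHAPS buffer, then 25nM Ub-CHOP2 and 25nM reporter substrate; fluorescence (Ex 485/Em 531) read after 60min RT, normalized to NEM inhibition, concentration-response curves fitted.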
Eya2 phos inh: inhibitors of human Eya2 phosphatase activity; O00167; Potency, µM (series often up to 76.9 µM), inactives show at the highest dose activity, negative = inhibition, hits mostly inhibitors; 0.006% of 330,000 active; recombinant Eya2, OMFP fluorescence dephosphorylation (OMFP is methylfluorescein phosphate); note: potency is the fitted concentration of half-maximal effect; % is set by controls: 0 for no effect and ±100 for the full control effect
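Eya2 protein (added as 0.2 uM solution) was preincubated with compound for 10 min at ambient temperature in 50 mM HEPES pH 7.5, 50 mM NaCl, 5 uM MgCl2, 0.05% BSA, 1 mM DTT. OMFP (added at 50 uM) then reacted 10 min; fluorescence read at 485/525 nm.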
Active calls of the source: *; ? = inconclusive; . = not tested or not shown; [ ] = remark or other dose. Unless noted, calls come from the whole dose curve; as a rule, active = well fitted curve in the direction sought with a large enough effect; inconclusive = small, poorly fitted or top-dose-only effect, or another doubt; inactive = no such curve, though single readings can be large; an effect the other way counts as inactive or inconclusive.

SMILES	TR SRC2 fluor cs	TSHR antag	TRb-SRC2 inh	CBFb RUNX1 block	USP2a block	Eya2 phos inh
CC(C)(C)CC(=O)Nc1nnc(C(F)(F)F)s1	1.0%	-15.1	-2.4%	3.4%	2.2%	-7.7%
Cc1ccc(Nc2nnc(-c3ccc(C)c(S(=O)(=O)N4CCOCC4)c3)c3ccccc23)c(C)c1	0.0141µM*[quencher]	.	-11.7%	.	.	.
Cc1ccccc1-n1nnnc1SC1CCOC1=O (stereo not given)	0.9%	-88.1*	-28.5%	-4.6%	-2.0%	-1.2%
O=C(NCCc1ccccc1)C1CCN(C(=O)c2sccc2-n2cccc2)CC1	-4.2%	-2.0	-10.8%	10.9%	1.6%	14.3%
COc1ccccc1NC(=O)CC(C)=O	-3.0%[201 µM]	.	-1.4%[201 µM]	.	.	.
Cc1cc(Cl)ccc1OCC(=O)NNC(=O)C1CCN(c2ncnc3sc(C)c(C)c23)CC1	.	-71.6*	.	.	-10.9%	6.2%
CCOCCOCCOCC	1.5%[201 µM]	.	4.1%[201 µM]	.	.	.
COc1cc([C@@H]2CC(=O)c3c(O)cc(O)cc3O2)ccc1O	-4.1%	.	-4.7%	17.5%	.	.
CCOc1ccccc1Nc1nnc(-c2cc3cc(Cl)ccc3oc2=O)s1	-0.3%	.	0.1%	.	.	.
Cc1ccc2oc(C(=O)Nc3ccc(S(=O)(=O)Nc4nccc(C)n4)cc3)cc(=O)c2c1	?	.	-0.4%	.	.	.
Cc1ccc(CN2C(=O)c3ccccc3Sc3ccc(C(=O)NCCCN4CCOCC4)cc32)cc1	0.2%	-138.0*	4.9%	.	-8.2%	-12.0%
COc1cccc([C@@H]2Oc3ccc(Br)cc3[C@H](O)[C@H]2O)c1	0.9%	.	0.3%	-9.5%	.	.
Cc1ccc(CCNC(=O)CN2C(=O)COc3ccc(S(=O)(=O)N4CCC(C)CC4)cc32)cc1	-0.9%	-136.4*	-1.6%	.	-5.3%	-11.1%
COc1cccc(-c2cc(C(=O)Nc3cc(C)n(Cc4ccc(Cl)cc4)n3)no2)c1	-3.3%	-73.6*	-17.7%	14.7%	3.2%	-17.4%
COc1cccc(-c2nc(CS(=O)(=O)CC(=O)NC3CCCCCC3)c(C)o2)c1	.	-97.0*	.	.	-0.6%	-2.8%
CC1CC(C)CN(CCCNC(=O)CN2C(=O)COc3ccc(S(=O)(=O)N4CCOCC4)cc32)C1 (stereo not given)	.	-104.3*	.	.	-0.9%	-0.6%
COc1ccc(-c2nc3ccccn3c2NCc2ccc3c(c2)OCO3)cc1	-3.1%	37.9	-20.6%	-18.1%	0.9%	-8.8%
CCCn1cc(S(=O)(=O)c2ccc(C)c(C)c2)c(=O)c2cc(F)c(N3CCC(C)CC3)cc21	?	.	-5.5%	.	.	.
CCOc1ccccc1CNC(=O)CN1C(=O)c2cccnc2Oc2ccc(C)cc21	22.4µM*[quencher]	.	-13.1%	.	.	.
CN1\C(=C/C=C/C=C/C=[N+](C)C)C(C)(C)c2ccccc21	50.1µM*[fluorescent]	-9.2	?	-22.5%	?	21.4%
C[C@]12CC[C@@H]3c4ccc(O)cc4CC[C@H]3[C@H]1CC[C@H]2O	1.4%[201 µM]	.	12.3%[201 µM]	.	.	.
CCS(=O)(=O)c1ncc(Cl)c(C(=O)Nc2ccc(S(=O)(=O)N(C)c3ccccc3)cc2)n1	-13.0%	-91.8*	1.7%	.	0.0%	0.2%
CCC1(CC)C(=O)C2=C3C1[C@H](C(=O)OC)CC(C(=O)OC)C[C@H]3n1c(=O)n(-c3ccccc3)c(=O)n1[C@H]2C (stereo not given in full)	44.7µM*[fluorescent]	.	?	17.4%	.	.
COc1ccc(-c2ccc(NS(=O)(=O)c3ccc(F)c(C(F)(F)F)c3)cc2)nn1	224µM*[quencher]	.	-4.2%	.	.	.
O=C(Nc1ccccc1N1CCOCC1)c1ccc(S(=O)(=O)NCc2ccco2)cc1	-1.4%	-76.8*	-6.1%	?	-4.0%	-0.2%
CC(C)c1ccc(NC(=O)CN2C(=O)CSc3ccc(S(=O)(=O)N4CCCC4)cc32)cc1	-1.1%	.	-2.7%	.	.	.
Cc1nc(-n2nc(C)c(Cc3ccc(Cl)cc3)c2C)sc1C(=O)N1CCCCC1C (stereo not given)	17783µM*[quencher]	.	-21.6%	.	.	.
Oc1ccc(N=Cc2ccc(-c3cccs3)s2)cc1	9.4%	3.4	31.6µM*	?	0.4%	-2.1%
CC(C)(C)c1ccc(-n2nc(C(N)=O)c(O)cc2=O)cc1	0.2%	-0.8	-7.8%	-0.2%	-0.5%	-3.8%
